A number with no mark means an inactive call. Records with an inconclusive call do not appear. Calls of active or inactive are those of the source. The call rests on the fitted dose curve; in most records, active means well fitted curve in the direction sought with a large enough effect; inconclusive means small, poorly fitted or top-dose-only effect, or another doubt; inactive means no such curve, though single readings can be large; an effect the other way counts as inactive or inconclusive.

Consider six compounds from PubChem BioAssay (NCATS).

For assay [1], the target named is Calcium and integrin-binding protein 1 (Homo sapiens) (UniProt Q99828). The experiment in a line: Primary qHTS for Identification of Calcium Integrin Binding Protein 1 (CIB1) Competitor (AID 1508620).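 Further: GST tagged CIB1 binding a fluorescein labelled alphaIIb integrin peptide tracer; top concentration of the series differs between compounds; on the % scale 0 is the no-effect control and ±100 the full control effect.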 The method, boiled down:
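Fluorescence polarization competition: GST-tagged CIB1 (1 uM final) preincubated with compound 15 min at room temperature, then FITC-labelled alphaIIb peptide (100 nM final) added. After 15 min at room temperature, polarization read at Ex 480/Em 540.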
A general note: Quantitative high-throughput screening tests each substance at several concentrations.

Assay [2] is described as follows: Primary qHTS for inhibitors of nuclear receptor binding SET domain protein 2 (NSD2) in an isogenic RCH-ACV NSD2 p.E1099K mutant (9B) (AID 1645876). Further: nearly all actives have a fitted effect of over 70% in size. Further: potency means the concentration at half of the fitted maximal effect.
For assay [3], the target named is Luciferin 4-monooxygenase (Photinus pyralis) (UniProt P08659). Description: Primary firefly luciferase (FLuc) qHTS assay for identification of artifact compounds. (AID 1845220). Further: nearly all actives have a fitted effect of over 60% in size. Conditions: outcome: dose series up to 54.1 µM unless noted. An outline of the steps: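 D-luciferin and ATP (10 uM each, final) in Tris acetate buffer pH 7.6 were incubated with compounds for 15 min at room temperature. The reaction was started with 10 nM Photinus pyralis luciferase and luminescence read after 5 min. Percent inhibition was fitted to a 4-parameter Hill equation.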

Assay [4] relates to Nanoluciferase (engineered Oplophorus gracilirostris luciferase). Description: Primary Nanoluciferase (NLuc) qHTS assay for identification of artifact compounds. (AID 1845222).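 Further: 0% = DMSO and -100% = no enzyme.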 An outline of the steps: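 Diluted conditioned medium from NLuc-expressing S16 cells treated with compounds for 15 min at room temperature, then Nano-Glo substrate added; luminescence read after 5 min. Percent inhibition versus no-enzyme and DMSO controls fitted to 4-parameter Hill equation.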

For assay [5], the system named is CRL-7250. Description: Cytotoxic Profiling of Annotated Libraries Using Quantitative High-Throughput Screening (AID 1296008). Further: nearly all actives have a fitted effect of over 60% in size. Further: potency means the concentration at half of the fitted maximal effect. On max response: on the % scale 0 is the no-effect control and ±100 the full control effect. Conditions: Five cell lines viability, CellTiter-Glo ATP luminescence, 48-72 h; max response: active compounds read low. The method, boiled down: (§1)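 Cells exposed to compounds for 48 or 72 hr at 37 degrees Celsius. Viability read as ATP-coupled luminescence with CellTiter-Glo after 10 min at room temperature.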
A general note: ATP-based viability assays read luminescence as a measure of living cells.

The test system of assay [6] is HEK293. Described as above. The note with it: Five cell lines viability, CellTiter-Glo ATP luminescence, 48-72 h; max response: active compounds read low. The method, boiled down:
as §1

The test system of assay [7] is CASKI. The experiment in a line: Primary qHTS to identify gynecologic anti-cancer compounds using libraries of approved drugs and bioactive compounds (AID 1345084). Further: nearly all actives have a fitted effect of over 55% in size. Further: potency means the concentration at half of the fitted maximal effect. The note with it: Gynecologic cancer cell panel viability, ATPlite luminescence, 48 h; series mostly up to 57.5 µM. The method, boiled down: (§2)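 Five-point cytotoxicity, 48 h drug exposure at 37 C, 5% CO2, on cells seeded 16 h beforehand. ATP content read by ATPlite luminescence.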

For assay [8], the system named is JEG-3. The assay is described as above. The note with it: Gynecologic cancer cell panel viability, ATPlite luminescence, 48 h; series mostly up to 57.5 µM. The method, boiled down: as §2
The subject of assay [9] is Tov-21-G. The description is as above. The note with it: Gynecologic cancer cell panel viability, ATPlite luminescence, 48 h; series mostly up to 57.5 µM. An outline of the steps:
as §2

A short description of assay [10]: P-glycoprotein substrates identified in KB-8-5-11 adenocarcinoma cell line, qHTS therapeutic library screen (AID 1346987). Further: nearly all actives have a fitted effect of over 65% in size. Further: potency means the concentration at half of the fitted maximal effect. The method, boiled down: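 KB-8-5-11: colchicine-selected sub-line of KB-3-1 over-expressing P-gp; assay medium lacked colchicine. 72 h drug exposure at 37 degree C, CellTiter-Glo.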
Assay [11] has as its system C33A. The experiment in a line: Primary qHTS to identify gynecologic anti-cancer compounds using libraries of approved drugs and bioactive compounds (AID 1345084). Further: nearly all actives have a fitted effect of over 55% in size. Further: potency means the concentration at half of the fitted maximal effect. Conditions: Gynecologic cancer cell panel viability, ATPlite luminescence, 48 h; series mostly up to 57.5 µM. The method, boiled down:
as §2

Assay [12] has as its system CAOV3. The description is as above. Conditions: Gynecologic cancer cell panel viability, ATPlite luminescence, 48 h; series mostly up to 57.5 µM. The method, boiled down: as §2
Assay [13] has as its system Es-2. The description is as above. The note with it: Gynecologic cancer cell panel viability, ATPlite luminescence, 48 h; series mostly up to 57.5 µM. An outline of the steps:
as §2

Assay [14] relates to Hek293T. The assay is described as above. Conditions: Gynecologic cancer cell panel viability, ATPlite luminescence, 48 h, control line for the selectivity index; series mostly up to 57.5 µM. The method, boiled down:
as §2

Assay [15] relates to OV90. The assay is described as above. The note with it: Gynecologic cancer cell panel viability, ATPlite luminescence, 48 h; series mostly up to 57.5 µM. An outline of the steps: as §2
The subject of assay [16] is PA-1. The description is as above. The note with it: Gynecologic cancer cell panel viability, ATPlite luminescence, 48 h; series mostly up to 57.5 µM. The method, boiled down:
as §2

Assay [17] relates to Tov112D. The assay is described as above. Conditions: Gynecologic cancer cell panel viability, ATPlite luminescence, 48 h; series mostly up to 57.5 µM. The method, boiled down:
as §2

Assay [18] concerns the target Phospholipid hydroperoxide glutathione peroxidase GPX4 (Homo sapiens) (UniProt P36969). The experiment in a line: Primary qHTS Assay for Inhibitors of Recombinant Selenoprotein Glutathione Peroxidase 4 (GPX4) (AID 1845192). Further: on the % scale 0 is the no-effect control and ±100 the full control effect; nearly all actives have a fitted effect of over 65% in size. An outline of the steps:
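GR-coupled assay: recombinant GPX4 preincubated 30 min with compound at room temperature; final 200 nM GPX4, 1 mM GSH, 0.5 mM cumene hydroperoxide, 0.5 mM NADPH, 100 nM GR, 0.01% BSA, pH 7.5 Tris. NADPH fluorescence (340/450 nm) read at 0 and 15 min.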

In assay [19] the test system is NIH3T3. Description: Cytotoxic Profiling of Annotated Libraries Using Quantitative High-Throughput Screening (AID 1296008). Further: nearly all actives have a fitted effect of over 60% in size. Further: potency means the concentration at half of the fitted maximal effect. On max response: on the % scale 0 is the no-effect control and ±100 the full control effect. The note with it: Five cell lines viability, CellTiter-Glo ATP luminescence, 48-72 h; max response: active compounds read low. The method, boiled down: as §1
Assay [20] deals with HaCat. The assay is described as above. Conditions: Five cell lines viability, CellTiter-Glo ATP luminescence, 48-72 h; max response: active compounds read low. An outline of the steps: as §1

Sequence of Calcium and integrin-binding protein 1 (Homo sapiens) (Q99828 whole entry, looked up): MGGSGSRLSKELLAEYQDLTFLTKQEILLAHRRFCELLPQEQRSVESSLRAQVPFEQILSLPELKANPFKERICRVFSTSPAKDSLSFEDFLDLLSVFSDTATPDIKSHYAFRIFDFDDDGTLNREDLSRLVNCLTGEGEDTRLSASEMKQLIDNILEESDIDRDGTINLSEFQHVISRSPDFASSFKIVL
Sequence of Phospholipid hydroperoxide glutathione peroxidase GPX4 (Homo sapiens) (P36969 whole entry, looked up): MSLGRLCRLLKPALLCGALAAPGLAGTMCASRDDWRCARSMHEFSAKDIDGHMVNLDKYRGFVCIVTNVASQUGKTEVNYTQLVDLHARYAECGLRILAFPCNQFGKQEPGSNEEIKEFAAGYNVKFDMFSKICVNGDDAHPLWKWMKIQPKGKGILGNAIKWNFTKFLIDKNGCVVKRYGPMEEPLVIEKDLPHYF

In the case of `CC1=CC(=O)[C@@H](O)[C@@]2(C)C1C[C@H]1OC(=O)[C@H](O)[C@@]3(O)[C@@H](C)[C@@H](O)[C@H](O)C2[C@@]13C` (stereo partly drawn), the Potency result in [1], in assay [4], in assay [7] and in assay [8] was “inactive” each time. In addition, the Potency in assay [2] is 1.27 µM (active); in assay [5], 2.86 µM (active); in assay [6] it was 2.02 µM (active); in [9] it was 11.2 µM (active). For the same compound, in [3], the compound was called inactive.
`C#C[C@]1(O)CC[C@H]2[C@@H]3CC[C@H]4Cc5nc6nc7ccccc7n6cc5C[C@]4(C)[C@H]3CC[C@@]21C`: the values for the Potency in [10], in assay [2] and in [6] were 20.6 µM (active), 12.9 µM (active) and 14.6 µM (active), respectively. Also, in [3], the compound was classed as inactive. The Potency entry in assay [4], in assay [11], in assay [12], in assay [7], in assay [13] and in assay [14] was “inactive” in each case. In addition, the Potency result in assay [8], in assay [15], in [16] and in assay [17] was “inactive” in each case. Moreover, the max response in assay [5] is 1.18%.
As to `C[C@]12CC[C@H](O)C[C@@H]1CC[C@@H]1[C@@H]2CC[C@]2(C)[C@@H](C3=CC(=O)OC3)CC[C@]12O`, the Potency in [10] was 11.4 µM (active); in [2], 2.84 µM (active); in [5] it was 4.53 µM (active); in assay [6], 5.08 µM (active); in assay [11] it was 7.94 µM (active); in assay [13] it was 8.91 µM (active). In addition, the Potency entry in assay [1], in assay [18], in [4], in [7], in [8] and in [15] was “inactive” in each case. The compound was called inactive in assay [3]. Besides, the max response in assay [19] is 3.54%.
For `CC(C)[C@H](NC(=O)c1nn(Cc2ccc(F)cc2)c2ccccc12)C(N)=O`, the Potency entry in [10], in assay [1], in assay [2], in [18], in assay [4] and in [11] was “inactive” each time. In addition, the Potency entry in assay [12], in assay [7], in assay [13], in [14], in assay [8] and in assay [15] was “inactive” throughout. Moreover, the Potency result in assay [16], in assay [9] and in assay [17] was “inactive” throughout. The compound was classed as inactive in [3]. The results for the max response in assay [5], in assay [6] and in assay [19] were -7.52%, -11.8% and -27.5%, respectively.
Consider `CCN1C[C@]2(COC)CC[C@H](O)[C@@]34C5C[C@@H]6[C@@H](OC)C[C@@](OC(C)=O)(C5[C@@H]6OC(C)=O)[C@H]([C@H](OC)C23)[C@@H]14` (stereo partly drawn), for which the Potency result in [10], in assay [2], in [18], in assay [4], in [11] and in assay [12] was “inactive” each time. In addition, the Potency result in assay [7], in assay [13], in assay [14], in assay [8], in [15] and in assay [16] was “inactive” throughout. Further, the Potency result in [9] and in assay [17] was “inactive” throughout. Further, the outcome in [3] was inactive. Further, the values for the max response in assay [5], in assay [6] and in [19] were 0.922%, 3.98% and 2.14%, respectively.
For `Cc1c(N[C@@H](c2nnc(-c3ccc(C#N)cc3)o2)[C@H](C)O)ccc(C#N)c1Cl`, the Potency result in [10], in assay [1], in [18], in assay [4], in assay [11] and in assay [12] was “inactive” in each case. Also, the Potency entry in assay [7], in [13], in [14], in assay [8], in assay [15] and in assay [16] was “inactive” throughout. In addition, the Potency result in assay [9] and in [17] was “inactive” throughout. The call in assay [3] and in [5] was inactive. Also, the max response in [20] was -11%; in [19] it was 4.88%.
